Results on seven molecules are retold here after PubChem BioAssay (NCATS).

Test [1] is described as follows: qHTS drug screen for cell cycle checkpoint inhibitors in PARPi-resistant BRCA-mutant ovarian cancer cell lines. (AID 1963452; calls by dose curve). To be noted: PEO1/OlaR viability, CellTiter-Glo luminescence, 96 h, stronger effect = lower value. Put shortly: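 PEO1, PEO4 and PEO1/OlaR ovarian cancer cells, 600 per well, exposed 96 h at 37C to a dilution series. Viability read by CellTiter-Glo luminescence, normalized to DMSO and empty wells; activity summarized as Z-AUC.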
Background: Quantitative high-throughput screening tests each substance at several concentrations.

Test [2] can be described thus: qHTS profiling for inhibitors of Plasmodium falciparum proliferation (AID 504749).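 Further: 0% = DMSO vehicle and full inhibition = artemisinin control; nearly all actives have a fitted effect of over 60% in size.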 To be noted: P. falciparum in erythrocytes, SYBR Green DNA, 72 h, at 28.7 µM (top of the series). The gist of the method: (§1)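 Readout was DNA-dye fluorescence from lysed cultures, ex 485/em 535 nm. Parasitized red cells had grown 72 h with compound; data scaled between 0.29 uM artemisinin and DMSO wells and corrected using vehicle-only plates.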

In another test the test system is 3D7. The description is as above. To be noted: P. falciparum in erythrocytes, SYBR Green DNA, 72 h; series mostly up to 28.7 µM. Put shortly: as §1
The subject of another test is 7G8. The description is as above. To be noted: P. falciparum in erythrocytes, SYBR Green DNA, 72 h; series mostly up to 28.7 µM. The gist of the method: as §1
Another test deals with AA1029. The description is as above. The settings on record: P. falciparum in erythrocytes, SYBR Green DNA, 72 h; series mostly up to 28.7 µM. Put shortly:
as §1

In a further test the test system is AS120. Described as above. To be noted: P. falciparum in erythrocytes, SYBR Green DNA, 72 h; series mostly up to 28.7 µM. The gist of the method: as §1
The subject of a further test is ATS189. The test is described as above. To be noted: P. falciparum in erythrocytes, SYBR Green DNA, 72 h; series mostly up to 28.7 µM. The gist of the method:
as §1

A further test relates to ATS95. The test is described as above. The settings on record: P. falciparum in erythrocytes, SYBR Green DNA, 72 h; series mostly up to 28.7 µM. The gist of the method: as §1
The next test concerns C2A. The test is described as above. The settings on record: P. falciparum in erythrocytes, SYBR Green DNA, 72 h; series mostly up to 28.7 µM. The gist of the method:
as §1

The next test has as its system CP185. Described as above. To be noted: P. falciparum in erythrocytes, SYBR Green DNA, 72 h; series mostly up to 28.7 µM. The gist of the method:
as §1

The test system of the next test is CP191. The test is described as above. To be noted: P. falciparum in erythrocytes, SYBR Green DNA, 72 h; series mostly up to 28.7 µM. The gist of the method:
as §1

For a further test, the system named is CP192. The description is as above. The settings on record: P. falciparum in erythrocytes, SYBR Green DNA, 72 h; series mostly up to 28.7 µM. Put shortly: as §1
A further test relates to CP194. Described as above. To be noted: P. falciparum in erythrocytes, SYBR Green DNA, 72 h; series mostly up to 28.7 µM. Put shortly:
as §1

The test system of another test is CP201. The description is as above. To be noted: P. falciparum in erythrocytes, SYBR Green DNA, 72 h; series mostly up to 28.7 µM. Put shortly:
as §1

The subject of the next test is CP203. Described as above. To be noted: P. falciparum in erythrocytes, SYBR Green DNA, 72 h; series mostly up to 28.7 µM. The gist of the method:
as §1

A further test concerns CP211. The test is described as above. The settings on record: P. falciparum in erythrocytes, SYBR Green DNA, 72 h; series mostly up to 28.7 µM. Put shortly: as §1
A further test concerns CP215. Described as above. The settings on record: P. falciparum in erythrocytes, SYBR Green DNA, 72 h; series mostly up to 28.7 µM. The gist of the method:
as §1

The next test has as its system CP217. Described as above. To be noted: P. falciparum in erythrocytes, SYBR Green DNA, 72 h; series mostly up to 28.7 µM. The gist of the method:
as §1

Another test relates to CP237. The description is as above. The settings on record: P. falciparum in erythrocytes, SYBR Green DNA, 72 h; series mostly up to 28.7 µM. The gist of the method:
as §1

The nature of test [3]: Dual reporter qHTS for antagonist of Pregnane X Receptor (hPXR) against the NCATS DSHEA and TCM libraries: Fluorescence Readout (AID 1920061). Further: 0% is about no effect. The settings on record: PXR dual reporter cells, antagonist mode; series mostly up to 40 µM. Put shortly:
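In antagonist mode, 2 uM rifampicin was added to hPXR-Luc HepG2 cells alongside test substances, incubated 24 h at 37 C; luminescence gave reporter activity, and CellTiter-Fluor fluorescence (405/540 nm) gave viability.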

Where [4] appears, read: measured here: PEO1 parental Z-AUC.

Records with an inconclusive call do not appear. Calls of active or inactive are those of the source. Unless noted, the call rests on the fitted dose curve; in most records, active means well fitted curve in the direction sought with a large enough effect; inconclusive means small, poorly fitted or top-dose-only effect, or another doubt; inactive means no such curve, though single readings can be large; an effect the other way counts as inactive or inconclusive.

As for `C[C@H]1O[C@@H](n2cc(F)c(=O)[nH]c2=O)[C@H](O)[C@@H]1O`, the results for the Z-AUC in [1], in test [1] (setting [4]) and in [1] (measured here: PEO4 Z-AUC) were 0.97 (inactive), 1.13 and 1.52, respectively. For the same molecule, the figures for the activity, negative = inhibition in test [2] (parasite line A) and in [2] (parasite line B) were 3.03% (inactive) and 4.84% (inactive), respectively. Moreover, the Potency entry in the test on 3D7, in the test with 7G8, in the test with AA1029, in the test on AS120, with ATS189 and in the test with ATS95 was “inactive” throughout. The Potency entry in the test on C2A, in the test on CP185, in the test with CP191, in the test on CP192, with CP194 and in the test with CP201 was “inactive” in each case. Moreover, the Potency result in the test on CP203, with CP211, in the test on CP215, in the test on CP217 and with CP237 was “inactive” in each case.

Take `CN(N=O)C(=O)N[C@@H]1[C@@H](O)[C@H](O)[C@@H](CO)O[C@@H]1O`: the Z-AUC in [1] was 1.08 (inactive); in test [1] (setting [4]), 0.655; in test [1] (measured here: PEO4 Z-AUC), 0.737.

For the molecule `O=C(O)c1ccccc1O`, the call in test [3] was inactive. For the same molecule, the activity, negative = inhibition was 0.135% (inactive) in test [2] (parasite line A) and 11.3% (inactive) in test [2] (parasite line B). Also, the Potency result with 3D7, in the test on 7G8, with AA1029, in the test on AS120, in the test on ATS189 and in the test on ATS95 was “inactive” each time. The Potency entry with C2A, in the test with CP185, in the test on CP191, with CP192, with CP194 and with CP201 was “inactive” each time. Further, the Potency result in the test on CP203, with CP211, in the test on CP215, in the test on CP217 and in the test with CP237 was “inactive” throughout.

On to `CC(=O)OCC(=O)[C@@]1(O)CC[C@H]2[C@@H]3CCC4=CC(=O)CC[C@]4(C)[C@H]3C(=O)C[C@@]21C`, for which the Z-AUC is -1.11 (inactive) in [1], -0.142 in test [1] (setting [4]) and -0.613 in test [1] (measured here: PEO4 Z-AUC).

With `CCOC(=O)c1ccc(O)cc1`, the activity, negative = inhibition in test [2] (parasite line A) was 6.51% (inactive); in [2] (parasite line B), -7.49% (inactive). Besides, the Potency result with 3D7, in the test on 7G8, in the test on AA1029, in the test with AS120, in the test with ATS189 and with ATS95 was “inactive” throughout. Moreover, the Potency entry with C2A, with CP185, in the test with CP191, in the test on CP192, in the test on CP194 and in the test with CP201 was “inactive” throughout. For the same molecule, the Potency entry in the test with CP203, in the test with CP211, with CP215, with CP217 and in the test on CP237 was “inactive” each time.

As to `O=S(=O)(O)NC1CCCCC1`, the figures for the activity, negative = inhibition in [2] (parasite line A) and in test [2] (parasite line B) were 2.07% (inactive) and 5.79% (inactive), respectively. Moreover, the Potency result in the test on 3D7, in the test on 7G8, with AA1029, in the test on AS120, with ATS189 and in the test on ATS95 was “inactive” in each case. Besides, the Potency entry in the test with C2A, in the test with CP185, in the test with CP191, in the test on CP192, with CP194 and in the test on CP201 was “inactive” in each case. The Potency result in the test with CP203, with CP211, with CP215, in the test on CP217 and in the test on CP237 was “inactive” throughout.

As to `NC(=O)NC(=O)Cc1ccccc1`, the activity, negative = inhibition in test [2] (parasite line A) is 2.68% (inactive); in test [2] (parasite line B) it was -4.74% (inactive). Besides, the Potency entry with 3D7, in the test on 7G8, with AA1029, with AS120, in the test with ATS189 and with ATS95 was “inactive” throughout. Moreover, the Potency entry in the test on C2A, in the test with CP185, with CP191, in the test with CP192, with CP194 and with CP201 was “inactive” each time. The Potency entry in the test with CP203, in the test on CP211, in the test on CP215, in the test on CP217 and in the test with CP237 was “inactive” in each case.
